Screens from PubChem BioAssay.
IL1B secr inh – inhibitors of inflammasome signaling (IL-1 beta secretion) | THP-1 LPS/ATP IL-1B secretion, AlphaLISA, 16 h; stronger effect = lower value | activity change, % at 57.5 µM | actives 4.7% (n = 360,000) | AID 743279; in the data active = activity change below about -50%; inconclusive = mostly about -30% to -49%
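THP-1 cells pretreated 1 hr with compounds (up to 57.5 uM final), then stimulated with LPS (250 ng/mL final) plus ATP (1.25 mM final); secreted IL-1B measured by AlphaLISA after 16 hr, decreased signal indicating inhibition.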
HT1080NT lethal – kills 2HG-producing HT-1080-NT fibrosarcoma cells; Potency, µM (highest dose often 46.1 µM), usual class: cytotoxic; actives 1.6% (n = 360,000); HT-1080-NT fibrosarcoma viability, CellTiter-Glo ATP luminescence, 48 h;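 also: NT is the 2HG producing partner of a matched IDH1 knockdown line; nearly all actives have a fitted effect of over 55% in size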
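Read-out is CellTiter-Glo luminescence after 10 minutes at room temperature, following 48 hours' compound treatment of HT-1080-NT cells (750 cells/well, RPMI, 5% FBS, 37 degrees C).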
HT1080 IDH1KD tx – toxicity to HT-1080 IDH1 knockdown cells (counter line) | actives 2% (n = 360,000) | AID 686971 | Potency, µM (titrated, usually from 46.1 µM), hits mostly cytotoxic | HT-1080 IDH1 knockdown viability, ATP luminescence, 48 h
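CellTiter-Glo luminescence after 48 h compound exposure at 37 degrees C of IDH1-knockdown HT-1080 cells in 5% FBS RPMI. %Activity scaled between DMSO wells and cell-free media wells, with curves fitted and assigned curve classes.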
TDP1 cell noCPT – qHTS for Inhibitors of human tyrosyl-DNA phosphodiesterase 1 (TDP1): qHTS in cells in absence of CPT | DT40 Tdp1-/- hTDP1 cells, no CPT, ATP luminescence, 48 h | actives 15% (n = 420,000) | AID 686978, 2013 | Potency, µM (highest dose often 46.2 µM), actives largely listed as inhibitors; also: nearly all actives have a fitted effect of over 55% in size
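DT40 Tdp1-/-;hTDP1 cells, no CPT (DMSO vehicle only), 400 cells/well; compounds pin-transferred; ≥48 hr, 37 °C; CellTiter-Glo 30 min RT dark, luminescence read.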
TDP1 cell CPT – DT40-hTDP1 cell growth loss with CPT | chicken DT40 Tdp1-/-;hTDP1 cells + 20 nM CPT, ATP luminescence, 48 h | AID 686979 | Potency, µM (titrated, usually from 46.2 µM), actives largely listed as inhibitors | actives 12% (n = 420,000); also: nearly all actives have a fitted effect of over 55% in size
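Chicken DT40 Tdp1-/- cells stably complemented with human TDP1 were seeded at 400 cells/well in medium containing 20 nM camptothecin, exposed to pin-transferred compounds, and grown at 37 °C for at least 48 hr. Viability was read as ATP luminescence.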
Hits are given with their value; n = inactive; u = inconclusive; x = no result given; [ ] = remark or other dose. A selection: hits, their analogues and other compounds. The true share with any hit is near 19%. Unless noted, calls follow the shape of the dose curve; as a rule, active = well fitted curve in the direction sought with a large enough effect; inconclusive = small, poorly fitted or top-dose-only effect, or another doubt; inactive = no such curve, though single readings can be large; an effect the other way counts as inactive or inconclusive.

SMILES | IL1B secr inh | HT1080NT lethal | HT1080 IDH1KD tx | TDP1 cell noCPT | TDP1 cell CPT
O=C(Cc1ccccc1F)Nc1cccc(S(=O)(=O)N2CCCCC2)c1 | n | n | n | 21µM | u
CC(=O)N(c1ccccc1C)S(=O)(=O)c1ccc(Cl)cc1 | n | n | n | n | u
Cc1ccc(-c2nc(-c3cc4cccc(OCc5cccc(F)c5)c4oc3=O)no2)cc1 | x | x | x | 13µM | 15µM
COc1ccc(C2CN=NC23CCc2ccccc2C3=O)cc1 (stereo unspecified) | n | u | 16µM | 23µM | u
Cc1c(C(=O)NCCCN2CCCC2=O)cnn1-c1ncc2c(n1)-c1ccccc1CC2 | x | x | x | n | n[9.04 µM]
O=C(C1CC1)N1CCc2cc(Br)cc(S(=O)(=O)Nc3ccc(C(F)(F)F)cc3)c21 | x | x | x | 16µM | 18µM
COC(=O)CCn1c(C)cc(C(=O)COc2ccccc2C(N)=O)c1C | -99 | n | u | 23µM | 21µM
Cc1ccc(-c2csc(/C(C#N)=C/c3ccccc3Cl)n2)cc1 | x | x | x | n | n
COc1ccccc1C1CN(CCNC(=O)c2ccccc2Cl)Cc2ccccc2O1 (stereo unspecified) | x | x | x | n | n[9.04 µM]
Cc1ccccc1N(C=O)c1ccccc1C | n | n | n | n | n
CCC(=O)N1CCc2cc(S(=O)(=O)NCCC(=O)Nc3cc(C)ccc3OC)ccc21 | x | x | x | n | n
CCOC(=O)c1c(C)[nH]c(CCC(=O)NCc2ccccc2C)c1C | x | x | x | 13µM | u
O=C(C[C@@H]1C/C=C\C[C@H](NC(=O)OCC2c3ccccc3-c3ccccc32)C(=O)OC[C@@H]2CCCN2C1=O)NCCO | n | n | n | 10µM | 4.6µM
CC1CCCCC1NC(=O)NC(=O)CCl (stereo unspecified) | -96 | n | u | 5.2µM | 2.9µM
COc1cccc(OC(=O)N2CCOCC2)c1 | n | n | n | n | n
O=C(c1ccc2c(c1)OCO2)c1cn(Cc2ccc(Cl)cc2)c2ccc(F)cc2c1=O | x | x | x | 21µM | u
C/C(=N\Nc1ccc2nncn2n1)c1ccc(Cl)s1 | n | n | n | n | n
O=C(Nc1ccc2c(c1)OCO2)Nc1ccc2c(c1)OCO2 | n | n | n | n | n
COc1cccc(NCc2cc(=O)oc3cc(-c4ccccc4)c(O)cc23)c1 | u | n | n | 18µM | u
O=C(Nc1ccc2c(c1)OCO2)Nc1ccc(Cl)cc1Cl | u | n | n | u | u
CCCOc1ccc(CNC(=S)NCc2ccc(OC(C)C)cc2)cc1 | n | n | n | 18µM | u
COc1ccc(C(=O)C2CCN(C(=S)Nc3ccc(F)cc3)CC2)cc1 | -63 | n | n | n | n
CCC(=O)Nc1cccc(NC(=O)CSc2nc3c(c(=O)n(C)c(=O)n3C)n2C)c1 | n | n | n | n | n
CN1c2ccccc2SC2C(c3ccccc3)=NOC21 (stereo unspecified) | n | n | n | n | n
CSc1nc2sc3c(c2c(=O)n1C1CCCCC1)CCN(C)C3 | n | n | n | u | n
SMILES | IL1B secr inh | HT1080NT lethal | HT1080 IDH1KD tx | TDP1 cell noCPT | TDP1 cell CPT
COc1ccc(-c2nc(CNS(=O)(=O)c3cccc(F)c3)cs2)cc1 | x | x | x | 14.6µM | n
Cc1[nH]c2ccccc2c1C(=O)CN1C(=O)NC2(CC(C)CC(C)(C)C2)C1=O (stereo unspecified) | n | n | n | u | 15µM
O=C(NCCCN1CCN(c2cccc(Cl)c2)CC1)c1cccc(N2CCCC2=O)c1 | n | n | n | u | u
Cc1ccc(CCNC(=O)c2ccc(CS(=O)(=O)c3ccc(Cl)cc3)o2)cc1 | x | x | x | n | n
COc1ccc(Br)cc1CN(C)CC(=O)Nc1cccc(S(N)(=O)=O)c1 | n | n | n | n | n
COc1ccc(NC(=O)Cn2nnc(-c3ccccc3)c2COc2ccc3ccccc3c2)cn1 | n | u | u | 23µM | 21µM
CCOc1ccc(C(=O)/C=C/c2cn(CN3CCN(C)CC3)c3ccccc23)cc1 | n | n | u | u | n
Cc1ccc(C(=O)NC2CCN(CCCC(=O)c3ccc(F)cc3)CC2)cc1 | n | n | n | n | n
COc1ccc(Cl)cc1NC(=O)CCN1C(=O)C2C3C=CC(C4CC34)C2C1=O (stereo unspecified) | n | n | n | n | n
COc1ccc(CCN2C(=O)c3ccncc3C2=O)cc1OC | n | n | n | u | u
CC(=O)N(/N=C/c1cccc(C)c1)c1nc(-c2ccc(Br)cc2)cs1 | n | n | n | u | 21µM
O=C1C=CC(=O)N1c1cccc2cccnc12 | n | n | n | u | 16µM
CC(C(=O)N1CCCCC1)N(C)CC(=O)Nc1cccc(F)c1 (stereo unspecified) | n | n | n | n | n
COc1ccc(C(=O)c2oc3ccccc3c2NC(=O)COc2ccccc2)cc1 | x | x | x | u | n
O=C(Nc1ccc2c(c1)OCO2)Nc1ccc(F)cc1F | n | n | n | 2.3µM | 3.7µM
COc1cc(-c2cc(C(=O)Nc3cccc(C(C)=O)c3)c3ccccc3n2)cc(OC)c1OC | n | n | u | u | 6.5µM
O=C(c1[nH]c(C(F)(F)F)nc1-c1ccccc1)N1CCCN(Cc2ccc(F)cc2)CC1 | n | n | n | n | n
O=C(CC(=O)Nc1ccccn1)Nc1ccccn1 | n | n | n | n | n
CCC(C)NC(=O)CSc1nc(-c2ccc(F)cc2)cc(C(F)(F)F)n1 (stereo unspecified) | x | x | x | u | n
Cc1ccc(NC(=O)Cc2ccc(-c3ccccc3)cc2)nc1 | -60 | u | n | n | u
O=C(NCCc1ccc(Cl)cc1)C(=O)NCC(c1ccco1)S(=O)(=O)c1ccc(Cl)cc1 (stereo unspecified) | x | x | x | 13µM | 16µM
CCOc1cc(NC(=O)C2CC2)c(OCC)cc1NC(=O)c1cccc(F)c1 | n | n | n | n | n
O=C(CN1CCN(c2ccc(Cl)cc2)CC1)NCc1ccccc1 | -61.0 | n | n | u | u
CCOc1ccc(-c2nnc(SCC(=O)NCCc3ccccc3)nc2-c2ccc(OCC)cc2)cc1 | x | x | x | n | n
CC(C)NC(=O)CCSc1nc(-c2ccc3c(c2)OCO3)cc(C(F)(F)F)n1 | x | x | x | 8.2µM | 13µM
CCN(CC)S(=O)(=O)N1CCC(C(=O)NCc2ccco2)CC1 | n | n | n | n | n
O=C1CC(N2CCN(Cc3ccccc3)CC2)C(=O)N1CCc1ccccc1 (stereo unspecified) | n | n | n | n | u
